In PubChem BioAssay AID1159580 (chemical genetic matrix, 2015):
The campaign covered roughly 5,500 compounds. About 2,000 (36%) were called active. Inconclusive results (about 18%) are left out. No stated cut-off is given here; in the data, active means normalized growth mostly below about 0.91 (no sharp cut-off); inconclusive means no clear call, values can overlap the other calls; inactive means mostly above about 0.92. The list shows a part of the results.

Test: chemical genetic growth profiling, strain panel (AID 1159580);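 further: tested at 20 µM; growth read once vehicle control cultures reached saturation at 30 °C; 1 = growth at the plate median or of vehicle wells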
Details: growth OD
[1] = S. cerevisiae deletion strains, locus YDL101C, strain DUN1, stronger effect = lower value
[2] = S. cerevisiae deletion strains, locus YHR030C, strain SLT2, stronger effect = lower value

Measured: normalized growth

S=C(Nc1ccc(Cl)cc1)SCc1c(Cl)cccc1Cl
inactive: S. cerevisiae deletion strains, locus YAR019C, strain CDC15, stronger effect = lower value 0.976 | S. cerevisiae deletion strains, locus YBL105C, strain PKC1, stronger effect = lower value 0.984 | S. cerevisiae deletion strains, locus YBR135W, strain CKS1, stronger effect = lower value 0.977 | S. cerevisiae deletion strains, locus YBR136W, strain MEC1, stronger effect = lower value 0.996 | S. cerevisiae deletion strains, locus YBR160W, strain CDC28, stronger effect = lower value 0.987 | S. cerevisiae deletion strains, locus YDL017W, strain CDC7, stronger effect = lower value 0.984 | S. cerevisiae deletion strains, locus YDL028C, strain MPS1, stronger effect = lower value 0.985 | [1] 0.993 | S. cerevisiae deletion strains, locus YDL108W, strain KIN28, stronger effect = lower value 0.997 | S. cerevisiae deletion strains, locus YDL132W, strain cdc53, stronger effect = lower value 0.979 | S. cerevisiae deletion strains, locus YDL214C, strain PRR2, stronger effect = lower value 0.96 | S. cerevisiae deletion strains, locus YDR052C, strain DBF4, stronger effect = lower value 0.989 | S. cerevisiae deletion strains, locus YDR054C, strain cdc34, stronger effect = lower value 0.978 | S. cerevisiae deletion strains, locus YDR226W, strain ADK1, stronger effect = lower value 0.983 | S. cerevisiae deletion strains, locus YDR477W, strain SNF1, stronger effect = lower value 0.95 | S. cerevisiae deletion strains, locus YER123W, strain YCK3, stronger effect = lower value 0.973 | S. cerevisiae deletion strains, locus YER133W, strain GLC7, stronger effect = lower value 0.915 | S. cerevisiae deletion strains, locus YFL009W, strain cdc4, stronger effect = lower value 0.977 | S. cerevisiae deletion strains, locus YFL029C, strain CAK1, stronger effect = lower value 0.974 | S. cerevisiae deletion strains, locus YFR003C, strain YPI1, stronger effect = lower value 0.984 | S. cerevisiae deletion strains, locus YFR019W, strain FAB1, stronger effect = lower value 0.961 | S. cerevisiae deletion strains, locus YFR028C, strain CDC14, stronger effect = lower value 0.971 | S. cerevisiae deletion strains, locus YGR040W, strain KSS1, stronger effect = lower value 0.938 | S. cerevisiae deletion strains, locus YGR052W, strain FMP48, stronger effect = lower value 1.06 | S. cerevisiae deletion strains, locus YGR092W, strain DBF2, stronger effect = lower value 0.89 | [2] 0.996 | S. cerevisiae deletion strains, locus YHR079C, strain IRE1, stronger effect = lower value 1.08 | S. cerevisiae deletion strains, locus YHR082C, strain KSP1, stronger effect = lower value 1.03 | S. cerevisiae deletion strains, locus YHR205W, strain SCH9, stronger effect = lower value 0.999 | S. cerevisiae deletion strains, locus YIL147C, strain SLN1, stronger effect = lower value 0.992 | S. cerevisiae deletion strains, locus YJL095W, strain BCK1, stronger effect = lower value 1.05 | S. cerevisiae deletion strains, locus YJL128C, strain PBS2, stronger effect = lower value 0.967 | S. cerevisiae deletion strains, locus YJL157C, strain FAR1, stronger effect = lower value 0.96 | S. cerevisiae deletion strains, locus YJR016C, strain ILV3, stronger effect = lower value 0.973 | S. cerevisiae deletion strains, locus YJR066W, strain TOR1 (second series), stronger effect = lower value 0.932 | S. cerevisiae deletion strains, locus YJR066W, strain TOR1, stronger effect = lower value 1.02 | S. cerevisiae deletion strains, locus YKL048C, strain ELM1, stronger effect = lower value 0.992 | S. cerevisiae deletion strains, locus YKL067W, strain YNK1, stronger effect = lower value 0.972 | S. cerevisiae deletion strains, locus YKL101W, strain HSL1, stronger effect = lower value 0.994 | S. cerevisiae deletion strains, locus YKL193C, strain SDS22, stronger effect = lower value 0.978 | S. cerevisiae deletion strains, locus YKL203C, strain TOR2, stronger effect = lower value 1.02 | S. cerevisiae deletion strains, locus YLR113W, strain HOG1, stronger effect = lower value 1.09 | S. cerevisiae deletion strains, locus YLR133W, strain CKI1, stronger effect = lower value 0.993 | S. cerevisiae deletion strains, locus YLR403W, strain SFP1, stronger effect = lower value 0.95 | S. cerevisiae deletion strains, locus YML070W, strain DAK1, stronger effect = lower value 0.957 | S. cerevisiae deletion strains, locus YMR001C, strain CDC5, stronger effect = lower value 0.971 | S. cerevisiae deletion strains, locus YMR205C, strain PFK2 (second series), stronger effect = lower value 0.987 | S. cerevisiae deletion strains, locus YMR277W, strain FCP1, stronger effect = lower value 0.973 | S. cerevisiae deletion strains, locus YNL006W, strain LST8, stronger effect = lower value 0.972 | S. cerevisiae deletion strains, locus YNL020C, strain ARK1, stronger effect = lower value 0.983 | S. cerevisiae deletion strains, locus YNL161W, strain CBK1, stronger effect = lower value 0.978 | S. cerevisiae deletion strains, locus YNL183C, strain NPR1, stronger effect = lower value 1.03 | S. cerevisiae deletion strains, locus YNL207W, strain RIO2, stronger effect = lower value 0.983 | S. cerevisiae deletion strains, locus YNL222W, strain SSU72, stronger effect = lower value 0.976 | S. cerevisiae deletion strains, locus YNL307C, strain MCK1 (second series), stronger effect = lower value 0.978 | S. cerevisiae deletion strains, locus YOL078W, strain AVO1, stronger effect = lower value 0.979 | S. cerevisiae deletion strains, locus YOL136C, strain PFK27, stronger effect = lower value 0.973 | S. cerevisiae deletion strains, locus YOR061W, strain CKA2, stronger effect = lower value 0.955 | S. cerevisiae deletion strains, locus YOR119C, strain RIO1, stronger effect = lower value 0.97 | S. cerevisiae deletion strains, locus YOR231W, strain MKK1, stronger effect = lower value 1.06 | S. cerevisiae deletion strains, locus YOR329C, strain SCD5, stronger effect = lower value 0.983 | S. cerevisiae deletion strains, locus YPL031C, strain PHO85, stronger effect = lower value 0.956 | S. cerevisiae deletion strains, locus YPL153C, strain RAD53, stronger effect = lower value 0.949 | S. cerevisiae deletion strains, locus YPL204W, strain HRR25, stronger effect = lower value 0.939 | S. cerevisiae deletion strains, locus YPL209C, strain IPL1, stronger effect = lower value 0.989 | S. cerevisiae deletion strains, locus YPL256C, strain CLN2, stronger effect = lower value 1.08 | S. cerevisiae deletion strains, locus YPR025C, strain CCL1, stronger effect = lower value 0.987 | S. cerevisiae deletion strains, locus YPR106W, strain ISR1, stronger effect = lower value 0.994 | S. cerevisiae deletion strains, locus YPR111W, strain DBF20, stronger effect = lower value 0.986 | S. cerevisiae deletion strains, strain NNK1, stronger effect = lower value 0.999 | S. cerevisiae deletion strains, strain TSCII, stronger effect = lower value 0.981

O=C(NC1Cc2ccccc2C1)c1cncc(Br)c1
inactive: S. cerevisiae deletion strains, locus YAL013W, strain DEP1, stronger effect = lower value 1 | S. cerevisiae deletion strains, locus YBR229C, strain ROT2, stronger effect = lower value 0.992 | S. cerevisiae deletion strains, locus YCL061C, strain MRC1, stronger effect = lower value 0.982 | [1] 1 | S. cerevisiae deletion strains, locus YDL134C, strain PPH21, stronger effect = lower value 1.05 | S. cerevisiae deletion strains, locus YDR150W, strain NUM1, stronger effect = lower value 0.937 | S. cerevisiae deletion strains, locus YEL061C, strain CIN8, stronger effect = lower value 0.99 | S. cerevisiae deletion strains, locus YGR078C, strain PAC10, stronger effect = lower value 0.994 | S. cerevisiae deletion strains, locus YGR229C, strain SMI1, stronger effect = lower value 0.985 | [2] 0.848 | S. cerevisiae deletion strains, locus YHR087W, strain rtc3, stronger effect = lower value 0.985 | S. cerevisiae deletion strains, locus YJL187C, strain SWE1, stronger effect = lower value 1.01 | S. cerevisiae deletion strains, locus YJR043C, strain POL32, stronger effect = lower value 0.994 | S. cerevisiae deletion strains, locus YJR075W, strain HOC1, stronger effect = lower value 0.982 | S. cerevisiae deletion strains, locus YKL190W, strain CNB1, stronger effect = lower value 0.99 | S. cerevisiae deletion strains, locus YLR039C, strain RIC1, stronger effect = lower value 1.03 | S. cerevisiae deletion strains, locus YLR058C, strain SHM2 (second series), stronger effect = lower value 0.985 | S. cerevisiae deletion strains, locus YLR085C, strain ARP6, stronger effect = lower value 0.952 | S. cerevisiae deletion strains, locus YLR262C, strain YPT6, stronger effect = lower value 0.992 | S. cerevisiae deletion strains, locus YML094W, strain GIM5, stronger effect = lower value 0.98 | S. cerevisiae deletion strains, locus YMR219W, strain ESC1, stronger effect = lower value 0.991 | S. cerevisiae deletion strains, locus YMR263W, strain SAP30, stronger effect = lower value 0.984 | S. cerevisiae deletion strains, locus YMR307W, strain GAS1, stronger effect = lower value 0.912 | S. cerevisiae deletion strains, locus YNL153C, strain GIM3, stronger effect = lower value 0.994 | S. cerevisiae deletion strains, locus YNL298W, strain CLA4 (second series), stronger effect = lower value 0.966 | S. cerevisiae deletion strains, locus YNL322C, strain KRE1, stronger effect = lower value 0.995 | S. cerevisiae deletion strains, locus YNR030W, strain Alg12, stronger effect = lower value 0.982 | S. cerevisiae deletion strains, locus YPL055C, strain LGE1, stronger effect = lower value 0.982 | S. cerevisiae deletion strains, locus YPL241C, strain CIN2, stronger effect = lower value 0.98 | S. cerevisiae deletion strains, locus YPR135W, strain CTF4, stronger effect = lower value 0.836 | S. cerevisiae strains, strain wild type, stronger effect = lower value 0.988
